Columns and labels:
Details in all cases: 60 µM; 5 days; temperature: 20 °C
Meloidogyne hapla J2 = assay: proportion of mobile M. hapla J2 relative to DMSO control (fraction of DMSO control); higher = more viable, less nematicidal, active = 0.7 or less
Procedure, shortened: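 About 25 M. hapla J2 were placed in each well of a 96-well plate in distilled water, and compound was pinned in to a final 60 µM with 0.6% v/v DMSO. The sealed plates were shaken at 200 rpm at 20 °C for 5 days, after which 2 µL of 1 M NaOH went into each well. Mobility was then scored under the microscope and divided by the mean value from DMSO-only wells on the same plate. Each plate held eight such DMSO wells, and two biological replicates were averaged.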

[1] = test system: Caenorhabditis elegans dauer (daf-2(e1370)); assay: proportion of mobile C. elegans dauer larvae relative to DMSO control (fraction of DMSO control); higher = more viable, less nematicidal, active = 0.63 or less; extreme values may be limits of the assay
Procedure, shortened: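 The proportion of mobile worms, relative to DMSO wells, was scored by dissection microscope and averaged over two biological replicates. Worms were C. elegans dauers, about 20 per well in liquid NGM in 96-well plates, generated from synchronized larvae on MYOB plates with E. coli OP50 at 25 °C for 48 h. They were treated with compound pinned to 60 µM final (0.6% v/v DMSO) and kept in sealed plates shaken at 200 rpm for 5 days at 20 °C.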

Ditylenchus dipsaci = assay: proportion of mobile D. dipsaci (mixed stage) relative to DMSO control (fraction of DMSO control); higher = more viable, less nematicidal, active = 0.86 or less; extreme values may be limits of the assay
Procedure, shortened: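 Ditylenchus dipsaci nematodes were cultured on pea plants in Gamborg B-5 agar, then extracted into water through a filter funnel, and roughly 20 worms in distilled water were placed in each well of a 96-well plate. Compound was pinned in to a final concentration of 60 µM (0.6% v/v DMSO), and the sealed plates were shaken at 200 rpm for 5 days at 20 °C. Mobile worms were counted under the microscope after 2 µL of 1 M NaOH was added. Mobility is given relative to DMSO controls as the mean of two biological replicates.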

| SMILES | proportion of mobile M. hapla J2 (Meloidogyne hapla J2) | proportion of mobile C. elegans dauer larvae [1] | proportion of mobile D. dipsaci (Ditylenchus dipsaci) |
| --- | --- | --- | --- |
| Fc1ccc(-c2noc(COc3ccccc3Cl)n2)cc1 | 1.03 (inactive) | 1 (inactive) | 1 (inactive) |
| Fc1ccccc1-c1nc(-c2ccccc2)no1 | 0.991 (inactive) | 1 (inactive) | 1 (inactive) |
| CC(=O)Nc1ccc(NC(=O)c2ccccc2-c2nc(-c3cccc(C)c3)no2)cc1 | 1.01 (inactive) | 1 (inactive) | 1 (inactive) |
| CC1CC(C)CN(C(=O)CSc2nnc(-c3cccc(Cl)c3)o2)C1 (centres undefined) | 1.04 (inactive) | 1 (inactive) | 1 (inactive) |
| COc1ccc(-c2noc(-c3ccc(C)c(C)c3)n2)cc1 | 0.807 (inactive) | 1 (inactive) | 1 (inactive) |
| COc1cccc(-c2nc(-c3ccccc3)no2)c1 | 1.04 (inactive) | 0.861 (inactive) | 1 (inactive) |
| CCc1ccc(OCc2nc(-c3cccnc3)no2)cc1 | 1.04 (inactive) | 0.436 (active) | 1 (inactive) |
| COc1cccc(-c2noc(-c3cc(C)ccc3C)n2)c1 | 0.995 (inactive) | 1 (inactive) | 1 (inactive) |
| COc1ccccc1OCc1nc(-c2ccc(Cl)cc2)no1 | 1.01 (inactive) | 1 (inactive) | 1 (inactive) |
| O=C(CSc1nnc(-c2ccncc2)o1)Nc1cc(C(F)(F)F)ccc1Cl | 0.841 (inactive) | 1 (inactive) | 1 (inactive) |
| COc1ccc(-c2nnc(SCC(=O)Nc3cc(Cl)ccc3C)o2)cc1 | 0.904 (inactive) | 1 (inactive) | 1 (inactive) |
| CC(C)CCC(=O)Nc1ccccc1-c1nc(-c2ccccn2)no1 | 1.03 (inactive) | 1 (inactive) | 1 (inactive) |
| Cc1c(C(=O)CSc2nnc(-c3ccccc3)o2)c2ccccc2n1C | 0.957 (inactive) | 1 (inactive) | 1 (inactive) |

— the supplement of paper PMC11219838
